ssDAF-12 act = S. stercoralis DAF-12 nuclear receptor activators, primary screen, cell-based, luminescence, HEK293, GRIP1 co-expression, lit1-tk-luc | Nuclear hormone receptor DAF-12 (Strongyloides stercoralis) | HEK293 ssDAF-12/GRIP1 lit1-tk-luc reporter; % of 3 µM dafachronic acid response | activation, % at 6.8 µM | actives 1% (n = 370,000) | AID 652126, 2013;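 active = activation above the mean over all tested compounds plus 3 SD, cut at about 0.9% in these data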;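 note: 0% = DMSO-only wells and 100% = 3 µM delta7-dafachronic acid wells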
DAX1 inh-1 = DAX1 (NR0B1) inhibitors on StAR promoter, primary screen, cell-based, luminescence, SF-1 (NR5A1), full-length DAX-1 | HEK293T StAR-luciferase reporter, SF-1/DAX-1 repression relief | inhibition, % at 6.8 µM | actives 1.1% (n = 370,000);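 active = inhibition above the mean over all tested compounds plus 3 SD, cut at about 3.6% in these data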;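 note: 0% = DAX-1 cells with DMSO and 100% = cells lacking DAX-1 with DMSO; higher inhibition means more luminescence from relief of DAX-1 repression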
PolyA inh = polyadenylation inhibitors in yeast reporter cells, primary screen, luminescence, S. cerevisiae. S. cerevisiae SKY197-pL101 polyadenylation reporter, beta-gal luminescence; efflux-impaired pdr1/pdr3 knockout yeast; score 100 = 6 SD above DMSO. activity score, % at 12 µM. actives 0.02% (n = 300,000);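 active = lowest replicate activity score at least 50, where 100 means six control SD above control mean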;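 note: yeast exposed to compound for 9 h at 30 °C; higher score means more reporter readthrough which indicates perturbed polyadenylation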
DAX1 inh-2 = DAX1 (NR0B1) inhibitors, primary screen, cell-based, HEK293, Gal4-DAX1, luciferase luminescence. actives 0.99% (n = 340,000). inhibition, % at 6.75 µM. HEK293 Gal4-DAX1 luciferase reporter. Nuclear receptor subfamily 0 group B member 1 (Homo sapiens), P51843;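 active = inhibition above the mean over all tested compounds plus 3 SD, cut at about 4.2% in these data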;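 note: 0% = DAX1-transfected cells with DMSO and 100% = empty-vector control cells with DMSO; inhibition shows as a rise in luminescence from relieved DAX1 repression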
hgDAF-12 ag = H. glycines DAF-12 receptor agonists, primary screen, cell-based, luminescence, HEK293, GAL4 fusion, UAS-luciferase. Nuclear hormone receptor DAF-12 (Heterodera glycines), GAL4 fusion. HEK293 GAL4-hgDAF12 UAS-luciferase reporter, agonist luminescence; normalized to butyrate control. activation, % at 6.8 µM. actives 1.8% (n = 370,000);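 active = activation above a cutoff set at the mean of all screened compounds plus 3 SD, cut at about 10% in these data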;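 note: 0% = DMSO wells and 100% = sodium butyrate wells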
hcDAF12 agonist = H. contortus DAF-12 nuclear receptor activators, primary screen, cell-based, luminescence, HEK293, lit1-tk-luc reporter; HEK293 hcDAF-12 lit1-tk-luc reporter; 0% DMSO, 100% Δ7-dafachronic acid; activation, % at 6.8 µM; actives 1.4% (n = 370,000); AID 652067, 2013;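 active = activation above the mean of all tested compounds plus 3 SD, cut at about 5.5% in these data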;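 note: 100% = response to 3 µM Δ7-dafachronic acid high control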
hgDAF12 ag = H. glycines DAF-12 receptor agonists, confirmation, cell-based, luminescence, HEK293, GAL4-LBD fusion; shares compounds with hgDAF-12 ag; HEK293 GAL4-hgDAF12 luciferase reporter, agonist mode; percent of butyrate response; activation, % at 6.8 µM; actives 80% (n = 3,300);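 active = mean activation over triplicate wells above the hit cutoff derived from the earlier primary screen, cut at about 11% in these data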;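 note: 0% = DMSO low control and 100% = 2 mM sodium butyrate high control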
LXR ag 2 = LXR agonists, Gal4 luciferase reporter, confirmation, counter-screen for hgDAF-12 agonist project, cell-based, luminescence, HEK293, H. glycines campaign; activation, % at 6.8 µM; 24 h; 3,300 tested, under 10 active; shares compounds with hgDAF-12 ag;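 active = mean activation of the triplicate above a set limit carried over from the primary screen, none filed active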
Target sequence (P55055 whole entry, looked up, the tested form may be a part): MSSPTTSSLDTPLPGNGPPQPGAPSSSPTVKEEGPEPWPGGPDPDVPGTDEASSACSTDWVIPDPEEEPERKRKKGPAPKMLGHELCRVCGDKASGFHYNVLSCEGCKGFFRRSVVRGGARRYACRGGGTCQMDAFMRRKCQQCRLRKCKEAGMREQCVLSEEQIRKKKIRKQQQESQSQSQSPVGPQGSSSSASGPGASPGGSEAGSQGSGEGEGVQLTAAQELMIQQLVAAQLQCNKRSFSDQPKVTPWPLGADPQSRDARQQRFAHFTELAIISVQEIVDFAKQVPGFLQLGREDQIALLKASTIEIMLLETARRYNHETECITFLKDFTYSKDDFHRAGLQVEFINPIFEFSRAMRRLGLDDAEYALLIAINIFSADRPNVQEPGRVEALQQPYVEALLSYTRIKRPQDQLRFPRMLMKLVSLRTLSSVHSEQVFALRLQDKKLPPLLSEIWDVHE
An asterisk follows results filed as active; ? = inconclusive; · = not tested or not shown. Most compounds without a hit are left out; they make up all but 4.1% or so of the library.

SMILES	ssDAF-12 act	DAX1 inh-1	PolyA inh	DAX1 inh-2	hgDAF-12 ag	hcDAF12 agonist	hgDAF12 ag	LXR ag 2
C[C@@H]1CN([C@H](C)CO)C(=O)CCCn2nncc2CO[C@@H]1CN(C)C(=O)Nc1ccccc1	-1	0	·	·	1	-1	·	·
N#Cc1ccc(-c2nc3ccc(Cl)cn3c2Cc2ccsc2)cc1	-1	1	·	·	5	1	·	·
Cc1cc2nc(-c3ccc(SCC(=O)NC(C)C)nc3)[nH]c2cc1C	·	·	4	·	·	·	·	·
COc1ccc(-c2ccc(C(=O)Nc3cccc(F)c3)c3occc23)c(C)c1	0	3.7*	·	·	14*	4	6	1
NNc1nc(-c2ccccc2Cl)nc2ccccc12	-1	0	3	1	-1	1	·	·
O=C(CC(=O)c1cccs1)c1ccncc1	0	3.7*	·	3	25*	5	4	0
O=C(Nc1cccc(NC(=O)c2ccc(Br)o2)n1)c1ccc(Br)o1	-1	1	-18	0	0	1	·	·
Cc1ccc(C(=O)OCC(=O)NCc2cccs2)c(C)c1	-1	1	-1	1	14*	-2	6	0
Cc1ccc(S(=O)(=O)N(C)CC(=O)Nc2nc3ccccc3s2)cc1	-1	-1	-13	-1	1	3	·	·
CC(=O)C1(C(=O)NC2CCCC2)CC(c2ccccc2C(F)(F)F)=NO1 (centres undefined)	-1	-1	·	·	0	-2	·	·
N#Cc1ccc(-c2csc(NC3=NCCCCC3)n2)cc1	-1	0	-9	1	1	0	·	·
Cc1cc(C)nc(NC(=O)/C=C/c2ccccc2Cl)n1	-1	1	-8	2	2	-1	·	·
Cc1nn(C)c(Oc2ccccc2)c1CCNS(=O)(=O)c1ccc(Cl)cc1	-2	-2	-1	-2	-3	-4	·	·
Cc1cccc(-c2ccc3[nH]c4c(c3c2)CCN2C[C@H]3[C@H](C)ON(C)[C@H]3C[C@@H]42)c1	-1	-1	·	-1	1	0	·	·
CC(=O)Oc1ccccc1/C=C/c1ccc2ccccc2[n+]1C	1.9*	2	?	4	13*	6.0*	11*	0
CN(CC(=O)Nc1ccccc1C(F)(F)F)C(=O)c1ccc2c(=O)n3c(nc2c1)CCC3	-1	3	·	0	1	0	·	·
Cc1ccc(S(=O)(=O)N2CCCC2C(=O)N2CCc3ccccc3C2)cc1 (centres undefined)	-1	0	·	·	-3	0	·	·
N/C(=N\C(=S)Nc1ccccc1)c1ccccc1	0	2	-9	4.7*	16*	6.0*	17*	1
COc1ccc(-c2csc(CCN3N=C(C)CC3=O)n2)cc1	-1	-1	1	-1	-2	-1	·	·
O=C(/C=C/Nc1ccc(Cc2ccc(N/C=C/C(=O)C(F)(F)F)cc2)cc1)C(F)(F)F	0	2	4	2	13*	5	1	0
Nc1ccccc1N=Cc1ccc(-c2cccc(Cl)c2)o1	1.3*	2	-31	3	22*	3	15*	0
CCN(CC)S(=O)(=O)c1cc(C(=O)OCC(=O)Nc2ccc(-c3nc4ccc(C)cc4s3)cc2)ccc1F	1.2*	2	11	1	16*	5	19*	1
COC(=O)c1ccccc1CC1Cc2cc3c(cc2C1=O)CCC3 (centres undefined)	1.9*	4.3*	·	3	14*	2	13*	1
Cc1ccc(C(=O)Nc2nnc(-c3ccco3)o2)cc1C	1.1*	0	4	0	14*	3	6	0
COC(=O)Cc1c(C)nc2nc(NCc3cccc([N+](=O)[O-])c3)[nH]n2c1=O	-1	0	-7	0	-1	0	·	·
SMILES	ssDAF-12 act	DAX1 inh-1	PolyA inh	DAX1 inh-2	hgDAF-12 ag	hcDAF12 agonist	hgDAF12 ag	LXR ag 2
CCOc1ccccc1Nc1nc(-c2cccnc2)cs1	-1	-1	-2	1	3	0	·	·
CC1=Nc2ccccc2N=C(NC(=O)c2ccccc2)C1c1ccc(Cl)cc1 (centres undefined)	0	2	-23	1	18*	0	-3	0
CC(=O)Nc1cccc(NC(=O)c2ccc(COc3ccccc3)cc2)c1	0	2	-12	1	13*	3	17*	1
Cc1nc(-c2ccc(NC(=O)c3ccccc3C)cc2)cs1	0	2	-6	1	20*	2	16*	1
O=C(Nc1ccc(Cl)cc1)NC1CCCCC1	-1	2	3	2	10	2	·	·
N#Cc1ccc(Nc2nc(-c3ccccc3)cs2)cc1	1	-1	·	·	18*	4	16*	1
COc1ccc(-c2cc3ccccc3n2CC(O)Cn2nc(C)cc2C)cc1 (centres undefined)	-1	-1	-3	-1	-1	0	·	·
CN(C(=O)C1CCC(=O)N(CCCN2CCCC2=O)C1)C(C1CC1)C1CC1 (centres undefined)	-2	-1	2	0	-2	3	·	·
COCCn1c(SCC(=O)NCCc2ccccc2)nc2c([nH]c3ccccc32)c1=O	·	·	25	0	·	·	·	·
CCCN1CCC(=O)N(CCOc2ccccc2)CC1	-1	0	0	0	2	-1	·	·
CCOC(=O)CSc1nc2cc3c(cc2cc1C#N)OCCO3	0	3	18	12*	17*	4	12*	1
C[C@@H]1CN(C(=O)c2nc3ccc(Cl)cn3c2CN(C)CCc2cnn(C)c2)C[C@H](C)O1	-1	0	13	1	0	3	·	·
COc1ccc(CN(CCN2CCOCC2)C(=O)c2ccc(F)cc2Cl)cc1OC	-1	1	·	·	0	-3	·	·
CC[C@]12c3[nH]c4ccc(OC)cc4c3CCN1C(=O)C(CC(=O)NCc1ccc(OC)c(OC)c1)C[C@@H]2C(=O)N1CCN(C(=O)C2CC2)CC1 (some centres undefined)	-1	0	·	1	0	2	·	·
